Results as given in PubChem BioAssay (Tox21).
Inconclusive results are not listed. Calls of active or inactive are those of the source. Calls come from the whole dose curve; as a rule, active = well fitted curve in the direction sought with a large enough effect in the repeat runs; inconclusive = weak or mixed curves; inactive = no such curve, though single readings can be large; an effect the other way counts as inactive or inconclusive.

Columns and labels:
[1] = A CellTox Green Cytotoxicity Assay to monitor cytotoxicity in HEK293 cells - 40 hour (AID 1224871); note: nearly all actives have a fitted effect of over 45% in size
Outline: (§1)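 Homogeneous no-lysis format: HEK293 cell suspension mixed with CellTox Green reagent, seeded, incubated 5 h at 37 C/5% CO2, then dosed by pintool with compound in DMSO.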

[2] = qHTS RealTime-Glo MT Cell Viability Assay in HEK293 cells - 40 hour (AID 1224874); details: RealTime-Glo luminescence; max response: stronger effect = lower value; note: nearly all actives have a fitted effect of over 50% in size
Outline: (§2)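 Measured as luminescence from the same continuously cultured HEK293 wells at successive time points (0, 8, 16, 24, 32, 40 h) after compound addition. Reagent present from seeding; dosing at 5 h; incubation 37 C.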

[3] = A CellTox Green Cytotoxicity Assay to monitor cytotoxicity in HEK293 cells - 24 hour (AID 1224875); note: series mostly up to about 77 µM; nearly all actives have a fitted effect of over 45% in size
Outline: as §1

[4] = A CellTox Green Cytotoxicity Assay to monitor cytotoxicity in HepG2 cells - 16 hour (AID 1224876); note: nearly all actives have a fitted effect of over 45% in size
Outline: (§3)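 Fluorescent DNA-binding dye, 600 HepG2 cells/well, 5 h preincubation then compound in DMSO; same plates read at 0–40 h, 37 C.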

[5] = qHTS RealTime-Glo MT Cell Viability Assay in HepG2 cells - 32 hour (AID 1224877); note: nearly all actives have a fitted effect of over 55% in size; note: potency is the fitted concentration of half-maximal effect
Outline: (§4)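 Real-time, nonlytic viability: 600 HepG2 cells/well mixed with NanoLuc enzyme plus prosubstrate; 5 h settle, compound (DMSO) added by pintool; luminescence monitored over 40 h at 37 C.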

[6] = A CellTox Green Cytotoxicity Assay to monitor cytotoxicity in HepG2 cells - 24 hour (AID 1224878); note: nearly all actives have a fitted effect of over 45% in size
Outline: as §3

[7] = A CellTox Green Cytotoxicity Assay to monitor cytotoxicity in HepG2 cells - 40 hour (AID 1224879); note: nearly all actives have a fitted effect of over 40% in size
Outline: as §3

[8] = qHTS RealTime-Glo MT Cell Viability Assay in HEK293 cells - 0 hour (AID 1224880)
Outline: as §2

[9] = A CellTox Green Cytotoxicity Assay to monitor cytotoxicity in HEK293 cells - 32 hour (AID 1224881); note: nearly all actives have a fitted effect of over 40% in size
Outline: as §1

[10] = A CellTox Green Cytotoxicity Assay to monitor cytotoxicity in HepG2 cells - 0 hour (AID 1224882); note: nearly all actives have a fitted effect of over 35% in size
Outline: as §3

[11] = A CellTox Green Cytotoxicity Assay to monitor cytotoxicity in HepG2 cells - 32 hour (AID 1224883); note: nearly all actives have a fitted effect of over 50% in size
Outline: as §3

[12] = A CellTox Green Cytotoxicity Assay to monitor cytotoxicity in HEK293 cells - 8 hour (AID 1224884); note: nearly all actives have a fitted effect of over 35% in size
Outline: as §1

[13] = qHTS RealTime-Glo MT Cell Viability Assay in HEK293 cells - 24 hour (AID 1224886); note: top concentration of the series differs between compounds; nearly all actives have a fitted effect of over 50% in size
Outline: (§5)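 Cells + reagent dispensed (600 cells/well, HEK293) → 5 h at 37 C/5% CO2 → 23 nL compound in DMSO pinned → 40 h at 37 C → luminescence read at 0, 8, 16, 24, 32, 40 h.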

[14] = qHTS RealTime-Glo MT Cell Viability Assay in HEK293 cells - 8 hour (AID 1224887); note: nearly all actives have a fitted effect of over 50% in size; note: potency is the fitted concentration of half-maximal effect
Outline: as §2

[15] = A CellTox Green Cytotoxicity Assay to monitor cytotoxicity in HEK293 cells - 16 hour (AID 1224888); note: nearly all actives have a fitted effect of over 35% in size
Outline: as §1

[16] = qHTS RealTime-Glo MT Cell Viability Assay in HepG2 cells - 0 hour (AID 1224889); note: nearly all actives have a fitted effect of over 50% in size
Outline: as §4

[17] = qHTS RealTime-Glo MT Cell Viability Assay in HEK293 cells - 16 hour (AID 1224872)
Outline: as §5

[18] = qHTS RealTime-Glo MT Cell Viability Assay in HepG2 cells - 8 hour (AID 1224873); note: nearly all actives have a fitted effect of over 55% in size
Outline: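 Real-time viability: cells seeded at 600 per well together with NanoLuc and cell-permeant prosubstrate, compounds added after 5 h incubation. Luminescence tracked at 0, 8, 16, 24, 32 and 40 h of exposure.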

[19] = qHTS RealTime-Glo MT Cell Viability Assay in HepG2 cells - 16 hour (AID 1224885); note: nearly all actives have a fitted effect of over 50% in size
Outline: as §4
% is set by controls: 0 for no effect and ±100 for the full control effect.

CCOC(=O)C(Cl)Cc1cc(-n2nc(C)n(C(F)F)c2=O)c(F)cc1Cl (centres undefined)
active: Potency [14] 49 µM
inactive: Potency [1] | max response [2] 2.36% | Potency [3] | Potency [4] | Potency [5] | Potency [6] | Potency [7] | outcome [8] | Potency [9] | outcome [10] | Potency [11] | Potency [12] | Potency [13] | Potency [15] | outcome [16]

CC(C)(C)NC[C@H](O)c1ccc(O)cc1Cl
inactive: Potency [1] | Potency [17] | outcome [18] | max response [2] 4.05% | Potency [3] | Potency [4] | Potency [7] | outcome [8] | Potency [9] | Potency [12] | Potency [19] | Potency [14] | Potency [15] | outcome [16]

O=[N+]([O-])CCO
inactive: Potency [1] | Potency [17] | outcome [18] | max response [2] 3.11% | Potency [3] | Potency [5] | outcome [8] | Potency [9] | outcome [10] | Potency [12] | Potency [19] | Potency [13] | Potency [14] | Potency [15] | outcome [16]

CCC(CC)(CNC(=O)CCCO)c1cccc(OC)c1
inactive: Potency [1] | Potency [17] | max response [2] 4.41% | Potency [3] | Potency [4] | Potency [5] | Potency [6] | Potency [7] | outcome [8] | Potency [9] | outcome [10] | Potency [11] | Potency [12] | Potency [19] | Potency [13] | Potency [14] | Potency [15] | outcome [16]

N[C@@H](Cc1ccc(Oc2cc(I)c(O)c(I)c2)c(I)c1)C(=O)O
inactive: Potency [1] | Potency [17] | outcome [18] | max response [2] 5.88% | Potency [3] | Potency [4] | Potency [5] | Potency [6] | Potency [7] | outcome [8] | outcome [10] | Potency [11] | Potency [12] | Potency [19] | Potency [13] | Potency [14] | Potency [15] | outcome [16]

O=C/C=C/c1ccco1
inactive: Potency [1] | Potency [17] | outcome [18] | max response [2] 3.04% | Potency [3] | Potency [4] | Potency [5] | Potency [6] | Potency [7] | outcome [8] | Potency [9] | outcome [10] | Potency [11] | Potency [12] | Potency [19] | Potency [14] | Potency [15] | outcome [16]

CCOP(=S)(OCC)SCCl
inactive: Potency [17] | outcome [18] | max response [2] -0.801% | Potency [3] | Potency [4] | Potency [5] | Potency [6] | Potency [7] | outcome [8] | outcome [10] | Potency [11] | Potency [12] | Potency [19] | Potency [13] | Potency [14] | Potency [15] | outcome [16]

ClCCCCl
inactive: Potency [1] | Potency [17] | outcome [18] | max response [2] 9.81% | Potency [3] | Potency [4] | Potency [5] | Potency [7] | outcome [8] | Potency [9] | Potency [11] | Potency [12] | Potency [19] | Potency [14] | Potency [15] | outcome [16]

CC(C)[N+](C)(CCC(C(N)=O)(c1ccccc1)c1ccccc1)C(C)C
inactive: Potency [1] | Potency [17] | max response [2] -2.84% | Potency [3] | Potency [4] | Potency [6] | Potency [7] | outcome [8] | Potency [9] | Potency [11] | Potency [12] | Potency [19] | Potency [13] | Potency [14] | Potency [15] | outcome [16]
active: Potency [5] 21.3 µM

C=CCC1(C(C)CC)C(=O)NC(=O)NC1=O (centres undefined)
inactive: Potency [1] | Potency [17] | outcome [18] | max response [2] 5.74% | Potency [3] | Potency [4] | Potency [5] | Potency [6] | Potency [7] | outcome [8] | Potency [9] | outcome [10] | Potency [11] | Potency [12] | Potency [19] | Potency [14] | Potency [15] | outcome [16]

NCCOS(=O)(=O)O
inactive: Potency [1] | Potency [17] | outcome [18] | max response [2] 1.3% | Potency [3] | Potency [4] | Potency [5] | Potency [7] | outcome [8] | Potency [9] | outcome [10] | Potency [11] | Potency [12] | Potency [19] | Potency [13] | Potency [14] | Potency [15] | outcome [16]

CCCCCCCCBr
inactive: Potency [1] | Potency [17] | outcome [18] | max response [2] 2.41% | Potency [3] | Potency [4] | Potency [5] | Potency [6] | Potency [7] | outcome [8] | Potency [9] | outcome [10] | Potency [12] | Potency [19] | Potency [13] | Potency [14] | Potency [15] | outcome [16]

CNC(=O)Oc1ccccc1C(C)C
inactive: Potency [1] | Potency [17] | outcome [18] | max response [2] 3.33% | Potency [3] | Potency [4] | Potency [5] | Potency [7] | outcome [8] | Potency [9] | outcome [10] | Potency [11] | Potency [12] | Potency [19] | Potency [14] | Potency [15] | outcome [16]

C=C(C)[C@H]1CN[C@H](C(=O)O)[C@H]1CC(=O)O
inactive: Potency [1] | Potency [17] | max response [2] 0.763% | Potency [3] | Potency [4] | Potency [6] | Potency [7] | outcome [8] | Potency [9] | outcome [10] | Potency [11] | Potency [12] | Potency [19] | Potency [13] | Potency [14] | Potency [15] | outcome [16]

O=c1[nH]c2ccccc2o1
inactive: Potency [1] | Potency [17] | outcome [18] | max response [2] -0.283% | Potency [3] | Potency [4] | Potency [5] | Potency [7] | outcome [8] | Potency [9] | outcome [10] | Potency [11] | Potency [12] | Potency [14] | Potency [15] | outcome [16]

Cl/C=C/CCl
inactive: Potency [1] | Potency [17] | max response [2] 7.85% | Potency [3] | Potency [4] | Potency [5] | Potency [7] | outcome [8] | Potency [9] | outcome [10] | Potency [11] | Potency [12] | Potency [13] | Potency [14] | Potency [15] | outcome [16]
